KB-V1 MDR tox – kills drug-selected multidrug resistant KB-V1 cells | KB-V1 MDR cells viability, CellTiter-Glo, 72 h | Potency, µM (doses to about 46.1 µM), actives largely listed as cytotoxic | 400,000 tested, 3.4% active | AID 1347076; note: nearly all actives have a fitted effect of over 60% in size
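Potencies derive from concentration-effect curves fitted to normalized luminescence (CellTiter-Glo) of KB-V1 cells treated for 72 h at 37 degrees C in phenol-red-free DMEM containing 10% FBS.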
HT1080 IDH1KD tx – toxicity to HT-1080 IDH1 knockdown cells (counter line). 360,000 tested, 2% active. HT-1080 IDH1 knockdown viability, ATP luminescence, 48 h. Potency, µM (highest dose often 46.1 µM), most hits filed as cytotoxic
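Using the IDH1-knockdown HT-1080 line run in the same batch and compound series as the NT line, viability after 48 h at 37 °C was determined by CellTiter-Glo luminescence and expressed as % activity.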
HT1080NT lethal – kills 2HG-producing HT-1080-NT fibrosarcoma cells | HT-1080-NT fibrosarcoma viability, CellTiter-Glo ATP luminescence, 48 h | Potency, µM (highest dose often 46.1 µM), usual class: cytotoxic | 360,000 tested, 1.6% active;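 note: NT is the 2HG producing partner of a matched IDH1 knockdown line; nearly all actives have a fitted effect of over 55% in size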
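Toxicity toward the 2HG-producing NT line was scored as %Activity, normalised to DMSO and no-cell wells, from CellTiter-Glo luminescence after 48 hours' treatment.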
KB-3-1 cytotox – KB-3-1 parental cell cytotoxicity; KB-3-1 viability, CellTiter-Glo ATP luminescence, 72 h; Potency, µM (titrated, usually from 46.1 µM), usual class: cytotoxic; 400,000 tested, 1.4% active; AID 1347075; note: nearly all actives have a fitted effect of over 60% in size
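Luminescent ATP read-out (CellTiter-Glo) measures survival of drug-naive KB-3-1 cells after 72 h compound exposure at 37 °C. Titration series was screened from lowest to highest concentration, with DMSO vehicle plates as background controls.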
TDP1 cell noCPT – qHTS for Inhibitors of human tyrosyl-DNA phosphodiesterase 1 (TDP1): qHTS in cells in absence of CPT; DT40 Tdp1-/- hTDP1 cells, no CPT, ATP luminescence, 48 h; Potency, µM (top dose mostly 46.2 µM), most hits filed as inhibitors; 420,000 tested, 15% active; AID 686978, 2013; note: nearly all actives have a fitted effect of over 55% in size
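Stably hTDP1-transfected Tdp1-null chicken DT40 cells were treated with library compounds minus camptothecin and grown for at least 48 hr at 37 °C, after which cellular ATP was quantified by luminescence.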
DT40 TDP1 CPT – DT40-hTDP1 cell growth loss with CPT; chicken DT40 Tdp1-/-;hTDP1 cells + 20 nM CPT, ATP luminescence, 48 h; Potency, µM (series often up to 46.2 µM), usual class: inhibitors; 420,000 tested, 12% active; AID 686979; note: nearly all actives have a fitted effect of over 55% in size
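Chicken DT40 Tdp1-/- cells stably complemented with human TDP1 were seeded at 400 cells/well in medium containing 20 nM camptothecin, exposed to pin-transferred compounds, and grown at 37 °C for at least 48 hr. Viability was read as ATP luminescence.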
A number is an active result; – = inactive; ? = inconclusive; · = no result shown; ! = not confirmed by another sample. Sampled rows, rich in hits. Any-hit rate of the full collection: about 19%. Calls come from the whole dose curve; as a rule, active = well fitted curve in the direction sought with a large enough effect; inconclusive = small, poorly fitted or top-dose-only effect, or another doubt; inactive = no such curve, though single readings can be large; an effect the other way counts as inactive or inconclusive.

SMILES	KB-V1 MDR tox	HT1080 IDH1KD tx	HT1080NT lethal	KB-3-1 cytotox	TDP1 cell noCPT	DT40 TDP1 CPT
COc1ccc(C)cc1NC(=O)C(OC(=O)c1ccc([N+](=O)[O-])o1)c1ccccc1 (centres undefined)	–	–	–	–	?	16µM
Cc1ccc(C)c(CSc2nc3[nH]ncc3c(=O)[nH]2)c1	0.517µM	1.84µM	1.3µM	1.16µM	1.03µM	2.59µM
Cc1ccc(C(c2ccc(C)c(C)c2)C(O)C2OC(=O)C(O)C2O)cc1C (centres undefined)	–	–	–	–	–	–
O=C(C1CCC(=O)N(C2CC2)C1)N1CCC(Oc2cccc(C(F)(F)F)c2)CC1 (centres undefined)	–	–	–	–	?	?
C[C@H](Cc1ccccc1)Nc1ncnc2c1ncn2[C@@H]1O[C@H](CO)[C@@H](O)[C@H]1O	–	–	?	–	–	?
CCN(CC)S(=O)(=O)c1ccc2c(c1)c(=O)c(C(=O)N1CCN(c3ccccn3)CC1)cn2C	–	–	–	–	–	–
O=C1C=CC(=O)c2c(O)c(Cl)c(Cl)c(O)c21	·	·	·	·	2.1µM	?
O=c1c(-c2ccc(Oc3ccccc3)cc2)[n+]([O-])c2ccccc2n1OCc1ccccn1	?	–	–	?	?	–
Cc1ccccc1OCCC(=O)Nc1cc(S(=O)(=O)N2CCCCC2)ccc1N1CCN(C)CC1	–	–	?	–	?	?
CSc1ccccc1NC(=O)C1(C)CCN1C(=O)Cc1ccc(Cl)cc1Cl (centres undefined)	–	–	–	–	?	?
COc1cccc(/C=N/n2c(-c3ccco3)nc3ccccc3c2=O)c1	2.6µM	–	–	–	18µM	?
O=S(=O)(Nc1ccc(-c2ccc(N3CCCC3)nn2)cc1)c1cccc(C(F)(F)F)c1	–	·	·	–	?	?
C[C@H](c1ccccc1)N1C[C@@H](COCc2ccccc2)Oc2cc(N3CC[C@@H](O)C3)ccc2S1(=O)=O	?	?	?	–	23µM	21µM
COCCCNc1nc2c(-c3cccc(Br)c3)nnn2c2ccccc12	–	·	·	–	?	?
COCCNC(=O)/C(C#N)=C/c1cc(C(C)C)c(OC)cc1C	–	–	–	–	?	?
COc1ccccc1Oc1ccc(N/C=C/C(=O)c2ccco2)cc1	–	–	–	–	18µM	?
COc1ccccc1CCC(=O)Nc1ccc(C)cc1Cl	?	–	–	–	–	–
COc1ccccc1CCNC(=O)Cc1c(C)c2cc(Cl)c(O)cc2oc1=O	·	·	·	·	–	–
COc1ccccc1N1CCN(C(=O)C2CCN(S(=O)(=O)c3ccc(Cl)cc3)CC2)CC1	–	–	–	–	20.6µM	?
S=C(Nc1ccc(CN2CCCCC2)cc1)Nc1cccc(Cl)c1Cl	·	–	–	·	18µM	?
C[C@@H]1CN([C@H](C)CO)C(=O)CCCn2cc(nn2)CO[C@H]1CN(C)S(=O)(=O)c1ccccc1	–	–	–	–	–	–
CCN(CC)c1ccc(C(=O)OCC(=O)Nc2ccccc2-c2ccccc2)cc1	?	–	–	–	18µM	?
O=C1c2ccccc2C(=O)c2c([N+](=O)[O-])ccc(O)c21	?	–	–	–	20.6µM	–
O=C(Nc1cc2c(cc1Cl)OCCCO2)c1ccc(F)cc1	16.4µM	–	–	–	–	–
COc1ccc(C(=O)/C=C/C(=O)N(CC(=O)NC2CCCCC2)Cc2ccc(F)cc2)c(O)c1	16µM	–	–	?	4.6µM	5.2µM
SMILES	KB-V1 MDR tox	HT1080 IDH1KD tx	HT1080NT lethal	KB-3-1 cytotox	TDP1 cell noCPT	DT40 TDP1 CPT
NNC(=O)c1ccc(COc2ccc3c(c2)CCC3)o1	–	?	–	–	–	–
COc1cc(-c2csc(C)n2)ccc1O	–	–	–	–	–	–
Cc1nc2ccc(-c3nc4ccccc4[nH]3)cc2[nH]1	–	–	–	–	?	?
COc1ccccc1NS(=O)(=O)c1cc(N/C(=N/S(=O)(=O)c2ccccc2)c2ccc(F)cc2)ccc1Cl	–	–	–	?	20.6µM	·
O=C(COc1ccccc1)N(Cc1cccnc1)c1nc2c(F)cccc2s1	–	·	·	–	–	–
COc1cc2oc3cc(C#Cc4ccc(N)cc4)ccc3c(=O)c2cc1OC	–	–	–	–	16µM	16µM
